Assay results taken from PubChem BioAssay AID893 (National Center for Advancing Translational Sciences (NCATS), 2007).
Values joined by “and” are separate entries in the source; they are usually repeats but may differ in a detail not shown here. Equal entries are not always repeated. Among all 75,000 compounds or so, about 5,700 (7.6%) were called active. Not shown: some 7% with an inconclusive outcome. Shown is part of a subset that was picked to be rich in actives. Unmarked numbers belong to inactive results. The call rests on the fitted dose curve; in most records, active means well fitted inhibition curve with a large enough effect; inconclusive means small, poorly fitted or top-dose-only effect; inactive means no such curve, though single readings can be large or run the other way.

Each compound was assayed against 3-hydroxyacyl-CoA dehydrogenase type-2 (Homo sapiens) (UniProt Q99714) (assay: qHTS Assay for Inhibitors of HSD17B4, hydroxysteroid (17-beta) dehydrogenase 4). Conditions: recombinant HSD17B10, NADH fluorescence kinetic; series mostly up to 57.1 µM; activity change, negative = inhibition: at the top concentration.
In short: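 Enzyme plus compound, 15 min room temperature; substrate mix added (NAD+ 1 mM, beta-hydroxybutyryl-CoA 90 uM final); plates read kinetically for NADH fluorescence. HADH2 was His-tagged, E. coli-derived, 20 nM.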
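Further: the protocol describes HADH2 (HSD17B10) and not the HSD17B4 of the title; nearly all actives have a fitted effect of over 70% in size.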
On the % scale 0 is the no-effect control and ±100 the full control effect; potency means the concentration at half of the fitted maximal effect.

SMILES	activity change, negative = inhibition	Potency
C[N+](C)(C)CCCCCNCC12CC3CC(CC(C3)C1)C2	3.87%	
Cc1nc2cnc(N3CCN(C)CC3)nc2n(C[C@H]2CCCO2)c1=O		31.6 µM (active)
CC(=O)Nn1cc2c(=O)n(C)c(=O)n(C)c2c1	5.62%	
N#Cc1c(NC(=O)CSc2nc3ccccc3c(=O)n2Cc2ccco2)sc2c1CCCC2	-28.8%	
O=c1c2ccccc2oc2nc3n(c(=O)c12)CCCS3		25.1 µM (active)
CCCCc1c(O)nc2n(c1=O)CCS2	13.8%	
CCOC(=O)N1CCN(C(=O)c2cn(C)c3ccc(S(=O)(=O)N4CCCC4)cc3c2=O)CC1	-11.3%	
COC(=O)NC(c1ccccc1)[C@]1(C(C)=O)CCCC1=O (some centres undefined)	3.19% [at 11.4 µM]	
COc1cccc(N2CC(C(=O)Nc3c(C)cccc3C)CC2=O)c1 (centres undefined)	-4.93%	
CCCCOc1ccc(-c2ncc(C(=O)OCC)c(N)n2)cc1		31.6 µM (active)
Cc1ccc(S(=O)(=O)N2CCC(C(=O)N[C@@H](C)C(=O)NCc3ccccc3)CC2)cc1	6.7%	
O=c1[nH][nH]c(=O)c2cc(N3CCCC3)ccc12		31.6 µM (active)
COc1ccc2c(CC(=O)Nc3nnc(C4CC4)s3)coc2c1		25.1 µM (active)
CC(C)CO	1.5%	
CC1CCN(c2oc(-c3ccccc3F)nc2C#N)CC1		31.6 µM (active)
COCCCNC(=O)c1c(F)c(F)c(F)c(F)c1F	-7.25%	
O=C1CN(C(=O)COC(=O)C2CC(=O)N(Cc3ccco3)C2)c2ccccc2N1 (centres undefined)	-2.17%	
COC(=O)C1=C(C)N(C)C(C)=C(C(=O)OC)C1c1cccc(Br)c1	-5.98%	
CCCn1c(C(O)c2ccc(OCC)cc2)nc2ccccc21 (centres undefined)	4.24%	
CC(C)NC(=O)N1CCCC2(CCN(C(=O)c3cccn3C)CC2)C1	-3.12%	
O=C(CCN1C(=O)c2ccncc2C1=O)Nc1ccc2c(c1)OCCO2	8.58%	
COc1ccc(OC)c(Nc2nc(-c3ccc(O)c(O)c3)cs2)c1		7.94 µM (active)
CC1CCN(C(=O)CSc2ccc3nnc(-c4cccc(F)c4)n3n2)CC1	-12.3%	
O=C(OCC(COC(=O)c1ccccc1)(COC(=O)c1ccccc1)COC(=O)c1ccccc1)c1ccccc1	-5.96%	
CCOc1ccccc1N(CC(=O)Nc1ccccc1C(=O)OC)S(C)(=O)=O	-13.6%	
Nc1ncc(-c2cc3ccccc3oc2=O)s1	-2.43%	

SMILES	activity change, negative = inhibition	Potency
CCCCC(=O)Nc1ccc2c(c1)OCCO2	8.43%	
COc1ccccc1OCCOc1ccc(/C=N/n2cnnc2)cc1	1.4%	
COc1ccc(CCn2c(-c3ccco3)nc3nc4ccccc4nc32)cc1OC	-12.8%	
CC(C)(C)OC(=O)c1c(N)n(CCCN2CCCC2=O)c2nc3ccccc3nc12		25.1 µM (active)
CO[C@H]1COC(=O)[C@@H](C)NC(=O)C/C=C\[C@@H](C)[C@H](OC)COC(=O)C/C=C\[C@@H]1C	-0.943% [at 11.4 µM]	
O=C(NCc1cn2ccsc2n1)Nc1ccc(Cl)cc1	10.3%	
CCCOc1ccc(C2c3c(oc4cc(C)c(C)cc4c3=O)C(=O)N2CCCN2CCOCC2)cc1 (centres undefined)	-7.43%	
O=C(c1cc(C(F)(F)F)cc(C(F)(F)F)c1)N1CCC2(CCCN(c3ccccn3)C2)CC1	-20.2%	
COc1ccc(C2C3=C(CC(C)(C)CC3=O)Oc3ncn4nc(-c5cccnc5)nc4c32)cc1OC (centres undefined)	6.85%	
CO[C@@H]1COC(=O)[C@H](Cc2ccccc2)NC(=O)C/C=C\[C@@H](C)[C@H](OC)COC(=O)[C@@H](C)NC(=O)C/C=C\[C@H]1C	5.16% [at 11.4 µM] and 0.0428% [at 11.4 µM]	
CC(C)=CCC/C(C)=C/CC/C(C)=C/CC/C(C)=C/CO	-7.07%	
COc1ccc2[nH]c3c(=O)n(Cc4ccco4)cnc3c2c1		3.16 µM (active)
Cc1ccc2cc(C#N)c(SCC(=O)NCC3CCCO3)nc2c1C (centres undefined)	12%	
CCOc1cc(C2C(C(=O)OC)=CN(C3CCCC3)C=C2C(=O)OC)cc(Br)c1O		25.1 µM (active)
C[C@@H](c1ccccc1)N1C(=O)[C@H]2[C@H]3[C@H](O)[C@H](O)C/C(=N/OC[C@@H](O)COCc4ccco4)[C@@H]3CC[C@@H]2C1=O	1.97% [at 11.4 µM]	
CCCCNC(=O)CSc1nnc(-c2ccco2)n1C	2.87%	
COc1ccc(CCN=C2SCC(=O)N2C)cc1OC	11.7%	
C/C(Cl)=C\Cn1c(Nc2cccc(C)c2)nc2c1c(=O)n(C)c(=O)n2C	10.6%	
COC(=O)N1CCC2(CCCN(Cc3ccccc3OC)C2)CC1	-0.535%	
Cc1nnc(SCC(=O)Nn2cnnc2)s1	2.74%	
CCCCn1c(CCCNC(=O)CC)nc2ccccc21	1.46%	
O=C(Cl)c1ccccc1[N+](=O)[O-]	6.57%	
Cc1cc(C(=O)OCC(=O)c2c(N)n(C)c(=O)n(C)c2=O)c(C)o1	7.96%	
CCCCn1c(CN2CCN(CCO)CC2)nc2ccccc21	14.8%	
CC(C)n1c(C(O)c2ccccc2)nc2ccccc21 (centres undefined)	12.2%	
COC(=O)c1c(NC(=O)CSc2nncs2)sc2c1CCCCC2	-21.2%	

SMILES	activity change, negative = inhibition	Potency
Cc1ccc(S(=O)(=O)N(C)CC(=O)N2CCc3ccccc32)cc1	-7.67%	
CC(C)OCCCNc1ncnc2c1[nH]c1ccc(F)cc12		25.1 µM (active)
CC(=O)Oc1ccc2c(C)c(CC(C)O)c(=O)oc2c1 (centres undefined)		2 µM (active)
Oc1cc2c(cc1O)CN(C(=S)NCCc1ccc(Cl)cc1)CCC2		15.8 µM (active)
CCOc1ccc(-c2nnc3ccc(SC)nn23)cc1	-6.07%	
c1csc(-c2nc(-c3ccncc3)no2)c1	6.88%	
COc1cc2[nH]c(=S)n(Cc3ccc(C)o3)c(=O)c2cc1OC	-14%	
O=C(c1ccco1)N1CCC[C@@]2(CCN(c3ccccc3)C2)C1	-5.83%	
Cc1onc(-c2ccccc2Cl)c1C(=O)NCCn1ccc2ccccc21	2.57%	
COCc1nc2ccccc2n1Cc1ccccc1Br	-7.7%	
COc1cc2nc(N3CCN(C(=O)[C@@H]4CCCO4)CC3)nc(N)c2cc1OC		12.6 µM (active)
CC(C)C1=CC2=CC[C@@H]3[C@](C)(CO)CCC[C@]3(C)C2CC1 (some centres undefined)	9.63%	
CC(=O)c1c(C)n(-c2ccc(N(C)C)cc2)c2ccc(OCC(N)=O)cc12	-11.9%	
CSCC[C@H](NC(=O)NCCc1ccc(F)cc1)C(=O)O	7.27%	
COC(=O)Cc1nc2ccccc2[nH]1	381%	
O=C1c2ccccc2C(=O)N1CCCSc1ccccc1	-1.64% [at 11.4 µM]	
CCCCOc1ccc(C(=O)NCc2ccco2)cc1	-4.29%	
CCOc1ccc(C(=O)Nc2cc(OC)ccc2OC)cc1	-11.3%	
CCc1c(O)nc(SCC(=O)N2CCCCC2)n(-c2ccccc2C)c1=O	7.14%	
O=C(c1cc(-c2cccc(O)c2)on1)N1CCc2ccccc2C1	-24.6%	
COCC(=O)Nc1nnc(COc2ccccc2)s1	-1.86%	
O=C(NCc1ccc2c(c1)OCO2)c1ccc2c(c1)C(=O)N(CC1CCCO1)C2=O (centres undefined)	4.35%	
CCOC(=O)CSc1nnc(CNC(=O)c2cccs2)n1-c1cc(OC)ccc1OC	11.8%	
COc1ccccc1NC(=O)CSc1nc2sc(C)c(C)c2c(=O)n1Cc1ccco1	-11.5%	
Cc1ccc(Cn2c(C)nc3c(c2=O)c2nc4ccccc4nc2n3Cc2ccco2)cc1		25.1 µM (active)
Cc1c(C(=O)OCc2cc(=O)n3cc(Br)ccc3n2)oc2ccccc12	13.2%	

SMILES	activity change, negative = inhibition	Potency
CC1=C(/C=C/C(C)=C/C=C/C(C)=C/C=C/C=C(C)/C=C/C=C(C)/C=C/C2=C(C)CCCC2(C)C)C(C)(C)CCC1	0.289%	
Nc1c(C(=O)NCc2ccccc2)nnn1Cc1cccc(Cl)c1	8.84%	
c1ccc2c(Nc3ccncc3)nc(-c3ccc4c(c3)OCO4)nc2c1		25.1 µM (active)
O=C(O)c1ccc(COc2c(F)c(F)cc(F)c2F)o1	0.716%	
CCCC(NS(=O)(=O)c1ccc(OC)cc1)C(=O)O (centres undefined)	13.1%	
COc1cc2cc(CN(CCN3CCCC3)C(=O)Nc3ccccc3Cl)c(=O)[nH]c2cc1OC		25.1 µM (active)
COc1cccc2cc(C(=O)N(C)C)c(=O)oc12	-22.2%	
Cc1ccc(N2C(=O)c3oc4ccccc4c(=O)c3C2c2cccnc2)nc1 (centres undefined)	5.96%	
CCC(=O)N1CCN=C1SCc1ccc(F)cc1	2.13%	
COc1ccc(CCN(Cc2cc3cccc(C)c3[nH]c2=O)C(=O)N2CCCC2)cc1OC	-9.05%	
O=C(O)[C@H](CCc1ccccn1)c1ccccc1	1.79% [at 11.4 µM]	
O=C(c1c(Cl)nc2sccn12)N1CCCc2ccccc21	6.22%	
CCOC(=O)Cc1csc(NC(=O)Nc2ccccc2)n1	5.37%	
O=C(NCc1ccccn1)c1cnc2sccn2c1=O		25.1 µM (active)
C[C@@H](C(=O)Nc1ccc2ccccc2c1)[C@@H]1C[C@@]1(C)[C@@H](NC(=O)c1cccnc1)c1ccccc1	1.96%	
CCOC(=O)c1c(NC(=O)c2ccc(Br)o2)sc2c1CCCC2		25.1 µM (active)
COC(=O)N1CCC2(CCCN(c3ccncc3)C2)CC1	1.52%	
Cc1nnc(SCC(N)=O)n1CC1CCCO1 (centres undefined)	16%	
CSc1nnc2c(n1)OC(c1cn(C)c3ccccc13)N(C(C)=O)c1ccccc1-2 (centres undefined)	0.0624%	
Cc1nc(-c2ccc(NC(=O)c3cccs3)cc2)cs1		25.1 µM (active)
COCCn1c(-c2ccc(OC)c(OC)c2)nc2ccccc21		25.1 µM (active)
O=C(NCc1ccccn1)c1c(O)c2c([nH]c1=O)CCCC2	-2.63%	
Cc1c2c(nc3ccccc13)-c1cccc(=O)n1C2		7.94 µM (active)
COc1ccccc1CNc1ncnc2ccc(-c3c(C)noc3C)cc12	-0.171%	
COc1ccc(N2C(=O)C3CCCN3C2c2cc(OC)c(OC)cc2OC)cc1 (centres undefined)	3.49%	
Cc1c(S(=O)(=O)O)oc2c1C(=O)C(=O)c1c-2ccc2c1CCCC2(C)C		10 µM (active)
